Bioassay records (PubChem)
tim10-1 inh: tim10-1 yeast growth inhibition. S. cerevisiae tim10-1 ts strain growth, BacTiter-Glo, 24 h. inhibition, % at 20 µM. 330,000 tested, 2.2% active. AID 463190;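 active = inhibition of at least 40%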;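 also: mutant grown at 25 °C; 0% = DMSO wells with yeast and 100% = wells holding no yeast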
PfHsp90 set2: inhibits growth of yeast expressing Plasmodium falciparum Hsp90; S. cerevisiae expressing PfHsp90, BacTiter-Glo ATP, 48 h; yeast lacking PDR1 and PDR3 efflux regulators; 310,000 tested, 0.32% active; inhibition, % at 9.4 µM;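 active = every replicate shows inhibition above about 80%, whatever the replicate mean, limit read from the data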;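 also: 0% = DMSO neutral controls and 100% = 20 µM radicicol positive controls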
SUMO Mot1 rescue: blocks SUMOylation pathway, rescuing yeast Mot1-301 growth. growth rescue, % at 18.8 µM. 320,000 tested, 1% active. S. cerevisiae Mot1-301 growth rescue, ATP luminescence, 38.5C; percent above DMSO median, 100 means doubled;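 active = every valid replicate shows activation above 250% relative to neutral control wells; inactive = the rest, any valid replicate at or below 250%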;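 also: OY570 slx delta 5 strain wells were the positive control but not used for scaling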
tim23-1 inh: tim23-1 yeast growth inhibition. S. cerevisiae tim23-1 growth, BacTiter-Glo luminescence, 24 h. inhibition, % at 20 µM. 330,000 tested, 1.3% active. AID 463212;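 active = growth inhibition of the mutant yeast at or above 50%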;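 also: temperature-sensitive mutant grown at 25 °C; plate controls were DMSO-treated mutant yeast for no effect and medium wells lacking yeast for full effect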
TIM10 inh: inhibits growth of TIM10 yeast strain; S. cerevisiae TIM10 strain growth, BacTiter-Glo luminescence, 24 h; inhibition, % at 10 µM; 330,000 tested, 1.4% active; AID 463195;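 active = inhibition of 40% or more at the single tested concentration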;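 also: wild-type TIM10 isogenic control strain grown at permissive 25 °C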
tim10-1 confirm: tim10-1 yeast growth inhibition, confirmed; AID 463213; shares compounds with tim10-1 inh; S. cerevisiae tim10-1 ts strain growth, BacTiter-Glo, 24 h; inhibition, % at 20 µM; 7,400 tested, 56% active;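 active = inhibition of yeast growth at or above a set limit in either of two repeat tests at 20 µM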;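 also: tim10-1 mutant grown at permissive 25 °C to find synthetic lethal compounds; 0% = DMSO yeast wells and 100% = medium wells without yeast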
The depositor's hits bear a star; · = no result given. In the library only some 4.4% were active in any assay of this set; here they are far more common.

SMILES | tim10-1 inh | PfHsp90 set2 | SUMO Mot1 rescue | tim23-1 inh | TIM10 inh | tim10-1 confirm
Cc1ccc(NC2CCCCC2NS(=O)(=O)c2ccccc2)c(C)c1 (centres undefined) | 44* | 2 | 76 | 44 | 20 | 21
Cc1sc2ccc3sccc3c2[n+]1C | 43* | 4 | 8 | 25 | 20 | 46*
Cc1ccc(/C=N/NC(=O)CSCc2ccc(Cl)cc2)cc1 | 40* | 8 | 36 | 42 | 39 | 25
Cc1csc(N/N=C/c2ccc(O)c([N+](=O)[O-])c2)n1 | 51* | · | 7 | 40 | 30 | 33*
N#Cc1sc2nc(-c3cccs3)cc(-c3ccc(Cl)cc3)c2c1N | 17 | -27 | 2 | 3 | 10 | ·
Cc1cccc(C(=O)O/N=C2\CCCc3ccccc32)c1 | 44* | 17 | -1 | 18 | 23 | 36*
O=C(NCC(=O)N(c1ccccc1)C(C(=O)NC1CCCC1)c1cccnc1)c1cccs1 (centres undefined) | -12 | -1 | -6 | 10 | -10 | ·
CCOc1ccc(NC(=O)COC(=O)CNC(=O)c2ccc(-c3ccccc3)cc2)cc1 | -1 | -10 | 0 | 3 | 3 | ·
Cc1cc2nc(Sc3c([N+](=O)[O-])nc(C)n3Cc3ccccc3)[nH]c2cc1C | 43* | 0 | 2 | 37 | 25 | 39*
O=C(CCN1CCc2ccccc2CC1)c1ccc2c(c1)OCCO2 | 79* | -15 | 6 | 14 | 24 | 22
Cc1ccc(NC(=O)COC(=O)Cn2c(C)csc2=O)c([N+](=O)[O-])c1 | 1 | 7 | -22 | 6 | 10 | ·
COC(=O)C1CCN(C(=O)c2ccc3nc(-c4cccc(OC)c4)oc3c2)CC1 | 42* | -13 | -7 | 30 | 24 | 31
Cc1cc(C)c(S(=O)(=O)c2ccccc2C(C)C)c(=O)[nH]1 | · | 19 | 6 | · | · | ·
Cc1ccc(C(=O)N2CCN(c3cccc(Cl)c3)CC2)cc1C | 50* | -2 | 81 | 34 | 34 | 8
Nc1ncncc1-c1ccccc1Cl | · | 2 | · | · | · | ·
Cc1ccc(NS(=O)(=O)c2cccc(C(=O)NNC(=O)c3ccco3)c2)c(C)c1 | 7 | -10 | -5 | -3 | -3 | ·
COc1ccccc1NC(=O)NNC(=O)c1ccncc1 | · | 3 | · | · | · | ·
COC(=O)C1CCN(S(=O)(=O)Cc2ccccc2Cl)CC1 | 9 | 6 | 17 | 22 | 1 | ·
CCc1ccc(OCC2c3cc(OC)c(OC)cc3CCN2C(=S)NC)cc1 (centres undefined) | 48* | 4 | 14 | 25 | 14 | -15
CCCNc1ncc2c(=O)[nH][nH]c(=O)c2n1 | · | 11 | · | · | · | ·
c1ccc(C2OCCN2c2ccccc2)cc1 (centres undefined) | · | 11 | · | · | · | ·
CCOc1ccccc1NC(C)C(=O)Nc1cc(C(F)(F)F)ccc1N1CCOCC1 (centres undefined) | 40* | -31 | 20 | 45 | 33 | 25
CCOc1ccc(NC(=O)CCCN2C(=O)C(c3ccccc3)Oc3cccnc32)cc1 (centres undefined) | 22 | 22 | 37 | 16 | 11 | ·
Cc1ccc(-n2c(SCC(=O)OC(C)C)nnc2-c2ccncc2)cc1 | 21 | -6 | 30 | 18 | 14 | ·
Oc1c(N=NC(=S)Nc2ccccc2F)c2ccccc2n1Cc1ccccc1Cl | 23 | -11 | -16 | 31 | 27 | ·
SMILES | tim10-1 inh | PfHsp90 set2 | SUMO Mot1 rescue | tim23-1 inh | TIM10 inh | tim10-1 confirm
CC(C)(C)c1nn(-c2ccccc2)c2[nH]c(=O)c(CNCc3ccc4c(c3)OCO4)cc12 | 44* | -27 | -17 | 33 | 28 | 32*
O=C(NCc1ccncc1)c1cccc(S(=O)(=O)NCc2ccccc2)c1 | -14 | 7 | 1 | -11 | -2 | ·
COc1cccc(NC(=O)C(OC(=O)c2cnc(C)cn2)c2ccccc2)c1 (centres undefined) | 8 | -6 | · | 17 | 14 | ·
CC(C)N(Cc1nc(-c2ccccc2)no1)C(=O)C(C)(C)C | 16 | 13 | 14 | 11 | 10 | ·
CCCCCCC(=O)N(O)C1CC(=O)N(c2ccc(Br)cc2)C1=O (centres undefined) | 42* | 119* | 338* | 33 | 32 | 28
CN(Cc1ccccc1)C(=O)C1CCN(S(=O)(=O)c2ccc3nc4c(c(C(=O)O)c3c2)CCCC4)CC1 | -6 | -4 | 38 | -1 | 5 | ·
CCOc1ccc(OCC)c(NC(=O)CN2CCN(c3cccc(C)c3)C(C)C2)c1 (centres undefined) | 38 | -6 | -2 | 16 | 34 | ·
COc1ccccc1C(=O)NC(=S)Nc1ccc(Cc2ccncc2)cc1 | 23 | -18 | 0 | 17 | 15 | ·
O=c1cc(COc2ncnc3c(Cl)cc(Cl)cc23)nc2sccn12 | -7 | 31 | 341 | 7 | -7 | ·
CC(C)(O)C#Cc1ccc(C(=O)N2CCN(c3ccc([N+](=O)[O-])cc3)CC2)cc1 | 46* | 17 | 0 | 4 | 27 | 38*
Cc1ccc(F)c([C@H]2C3C=CCC(c4ccccc4)C3C(=O)N2Cc2ccccc2)c1 (some centres undefined) | 44* | 14 | 235 | 6 | 4 | 31*
COc1cc(-c2cc(=O)c3c(O)c(OC)c(OC)cc3o2)cc(OC)c1O | 42* | -14 | 4 | 34 | 23 | 18
O=C(NCCCSc1ccccc1)c1cc(Cl)ccc1O | 47* | -32 | -5 | 48 | 25 | 26
O=C(c1ccccc1)N1CCCC(c2ccc(Cl)cc2)=N1 | 35 | · | -6 | 41 | 26 | ·
CCOC(=O)c1ccc(NC(=S)NCCc2ccccc2F)cc1 | 40* | · | 243 | 27 | 34 | 17
Cc1c(NC(=O)/C(C#N)=C/c2ccc(-c3ccc(Cl)cc3)o2)c(=O)n(-c2ccccc2)n1C | 42* | -4 | -19 | 32 | 34 | 30*
c1ccc(CNc2ncnc3sc4c(c23)CCCC4)nc1 | 45* | 13 | 2 | 42 | -7 | 36*
CC(C)(C)NC(=O)CN1CCCN(C(=O)c2cccc(S(=O)(=O)N3CCc4ccccc43)c2)CC1 | 15 | -33 | 6 | 7 | 0 | ·
Cc1c(C(=O)OCc2nc3ccsc3c(=O)[nH]2)oc2ccccc12 | -4 | · | 8 | 7 | 6 | ·
Cc1csc(NC(=O)c2cccnc2Cl)n1 | 6 | -1 | -4 | 11 | 11 | ·
COc1ccc(-c2csc(NC(=O)C3=NN(c4ccccc4)C(=O)CC3)n2)cc1 | 16 | -14 | -5 | 22 | 17 | ·
